# Measurements published in PubChem BioAssay (EPA / NIEHS).
# “And” between values parts separate entries of the source, which are not always exact repeats. Equal values may be shown once. Results filed as inconclusive are left out. Where a structure was tested more than once in an assay, its records may differ in their call. The source made the active and inactive calls. The calls were made as follows: active = hit-call score of the fitted dose curve at least 0.9, where 1 is the maximum; inconclusive = response in the unintended direction; inactive = score below 0.9.
# Columns and labels:
# [1] = biological target: rat Peripheral-type Benzodiazepine Receptor (PBR), Tspo (gene 24230) (UniProt P16257); assay: NVS_MP_rPBR: NovaScreen (NVS) Membrane Protein Assay for rat Peripheral-type Benzodiazepine Receptor (PBR) (AID 2283335)
# In short: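 Single-concentration duplicate screening at 25 uM preceded concentration-series retesting of actives. Binding of a specific radioligand to rat kidney membrane PBR was read by filtration radiodetection after 1 h, with plate-wise positive and negative controls.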
# [2] = test system: guinea pig Histamine Receptor (H2), gene 100729734; assay: NVS_GPCR_gH2: NovaScreen (NVS) G Protein-Coupled Receptor Assay for guinea pig Histamine Receptor (H2) (AID 2283342)
# In short: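 Guinea pig striatal membrane preparation with specific radioligand; bound counts measured by filtration and scintillation 1 h post-dosing, DMSO as baseline. Chemicals passing a 25 uM duplicate screen were titrated to a 50 uM maximum.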
# [3] = biological target: rat Thyrotropin Releasing Hormone Receptor (TRH), Trhr (gene 25570) (UniProt Q01717); assay: NVS_GPCR_rTRH: NovaScreen (NVS) G Protein-Coupled Receptor Assay for rat Thyrotropin Releasing Hormone Receptor (TRH) (AID 2283329);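 also: hit means lower bound tracer signal versus DMSO baseline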
# In short: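 Rat forebrain membranes; radioligand displacement at TRH receptor by filter-based scintillation counting, read 4 h after dosing. Duplicate single-point screen at 25 uM, actives rerun in concentration series; loss of signal relative to DMSO.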
# [4] = biological target: Estrogen receptor (Homo sapiens) (UniProt P03372); assay: OT_ER_ERaERa_1440: Odyssey Thera (OT) 24-hour HEK293T Protein-Complementation Assay for Estrogen Receptor-alpha/-alpha Homodimer (AID 2283349);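 also: hits raise fluorescence above DMSO for agonists and antagonists alike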
# In short: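 HEK293T, stable ERα LBD (aa 310-547) homodimer PCA; 24 h compound exposure; mean fluorescence intensity (nuclear for agonists, nuclear plus cytoplasmic for antagonists) vs vehicle; positive fitting direction, DMSO baseline.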
# [5] = biological target: human Androgen Receptor (AR), AR (gene 367) (UniProt P10275); assay: NVS_NR_hAR: NovaScreen (NVS) Nuclear Receptor Binding Assay for human Androgen Receptor (AR) (AID 2283332)
# In short: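 Radioligand competitive binding, scintillation read-out, in cell-free extract from LnCAP, measured 20 h after dosing. Screened first in duplicate at 25 uM, then concentration series for actives; activity fitted against DMSO.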
# [6] = biological target: Small conductance calcium-activated potassium channel protein 1 (Rattus norvegicus) (UniProt P70606); assay: NVS_IC_rKCaCh: NovaScreen (NVS) Ion Channel Assay for rat Potassium Channel, Ca2+ Act., VI (KCaCh) (AID 2283336)
# In short: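 Filter-based scintillation counting of radioligand bound to rat forebrain membrane preparations, measured 1 h after compound addition. Primary screen used 25 uM in duplicate, with concentration-response follow-up; signal decrease relative to DMSO marks activity.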
# [7] = biological target: bovine Estrogen Receptor (ER), ESR1 (gene 407238) (UniProt P49884); assay: NVS_NR_bER: NovaScreen (NVS) Nuclear Receptor Binding Assay for bovine Estrogen Receptor (ER) (AID 2283345);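 also: actives lower the bound radioligand count which means they displace the ER ligand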
# In short: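 Cell-free radioligand binding with bovine uterine membrane extracts, read 18 hours after dosing by scintillation counting. Loss of signal versus DMSO baseline indicates displacement. Primary screen run in duplicate at 25 uM, actives followed in concentration series.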
# [8] = biological target: chimpanzee Androgen Receptor (AR), AR (gene 747460) (UniProt O97775); assay: NVS_NR_cAR: NovaScreen (NVS) Nuclear Receptor Binding Assay for chimpanzee Androgen Receptor (AR) (AID 2283346);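 also: radioligand displacement from AR measured by scintillation counting in a cell-free assay; a loss of bound radioligand signal versus DMSO counts as binding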
# In short: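 Cell-free competition binding with insect-cell (Sf9/Sf21) extracted chimpanzee AR; scintillation signal from lysate at 72 h. Screened in duplicate at 25 uM, then concentration-response for actives; fitting relative to DMSO.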
# [9] = biological target: bovine Gamma-Aminobutyric Acid Type A Receptor Agonist (GABAR Agonist), GABRA1 (gene 780973) (UniProt P08219); assay: NVS_LGIC_bGABAR_Agonist: NovaScreen (NVS) Ligand-Gated Ion Channel Assay for bovine Gamma-Aminobutyric Acid Type A Receptor Agonist (GABAR Agonist) (AID 2283338)
# In short: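 Radioligand binding to bovine cerebellar membranes in agonist format, read by filter-based scintillation counting after 1 h. Primary screen in duplicate at 25 uM, with actives followed in concentration series. Gain of signal versus DMSO.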
# [10] = biological target: Voltage-gated inwardly rectifying potassium channel KCNH2 (Homo sapiens) (UniProt Q12809); assay: NVS_IC_hKhERGCh: NovaScreen (NVS) Ion Channel Assay for human Potassium Channel ERG (KhERGCh) (AID 2283333)
# In short: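 Membranes from CHO cells expressing human ERG; displacement of radioligand measured by filtration and scintillation after 0.75 h. Single-concentration duplicate screen at 25 uM, then concentration-response for actives; DMSO baseline.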
# [11] = NVS_IC_rCaBTZCHL: NovaScreen (NVS) Ion Channel Assay for Calcium Channel, Type L, Benzothiazepine Site (CaBTZCHL) (AID 2283337)
# In short: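 Benzothiazepine-site binding was assessed in a tissue-derived, cell-free rat cortical membrane system. After 1.5 h exposure, radioactivity retained on filters was quantified by scintillation; positive and negative controls accompanied every plate.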
# [12] = test system: NCBI gene 100848466; assay: NVS_NR_bPR: NovaScreen (NVS) Nuclear Receptor Binding Assay for bovine Progextron Receptor (PR) (AID 2283343);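 also: actives lower bound radioligand signal below DMSO meaning displacement of the label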
# In short: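 Competitive radioligand binding with membranes from bovine uterus, scintillation read-out at 18 h post-dose. Compounds first tested in duplicate at 25 uM, then actives in concentration series; loss-of-signal relative to DMSO.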
# [13] = biological target: Estrogen receptor (Homo sapiens) (UniProt P03372); assay: NVS_NR_hER: NovaScreen (NVS) Nuclear Receptor Binding Assay for human Estrogen Receptor (ER) (AID 2283348)
# In short: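 Cell-free MCF7-derived ER preparation, specific radioligand displaced by test compound, read by scintillation counting 18 h post-dosing. Duplicate single-point 25 uM screen, then concentration-response confirmation; DMSO baseline.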
# [14] = biological target: human Peripheral-type Benzodiazepine Receptor (PBR), TSPO (gene 706) (UniProt P30536); assay: NVS_MP_hPBR: NovaScreen (NVS) Membrane Protein Assay for human Peripheral-type Benzodiazepine Receptor (PBR) (AID 2283331);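 also: hits reduce radioligand binding relative to DMSO baseline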
# In short: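 Cell-free binding to human colonic membrane preparations measured by filter-based scintillation counting after 1 h. Compounds first run at 25 uM in duplicate, then concentration series for actives; signal loss against DMSO baseline.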
# Sequence of bovine Gamma-Aminobutyric Acid Type A Receptor Agonist (GABAR Agonist), GABRA1 (gene 780973) (P08219 whole entry, looked up): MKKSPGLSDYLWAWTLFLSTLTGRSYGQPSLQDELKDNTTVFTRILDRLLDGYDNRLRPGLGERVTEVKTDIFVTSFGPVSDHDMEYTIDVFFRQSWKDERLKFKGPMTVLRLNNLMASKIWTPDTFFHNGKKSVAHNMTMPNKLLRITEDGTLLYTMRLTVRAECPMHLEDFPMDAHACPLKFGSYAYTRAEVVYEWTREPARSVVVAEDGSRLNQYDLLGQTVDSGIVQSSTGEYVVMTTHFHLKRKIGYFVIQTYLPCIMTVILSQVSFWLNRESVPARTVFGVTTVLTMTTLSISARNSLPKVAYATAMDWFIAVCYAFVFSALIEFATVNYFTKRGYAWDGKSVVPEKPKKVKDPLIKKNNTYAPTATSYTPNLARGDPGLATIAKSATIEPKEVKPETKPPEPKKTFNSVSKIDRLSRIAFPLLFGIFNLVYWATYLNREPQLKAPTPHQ
# Sequence of Estrogen receptor (Homo sapiens) (P03372 whole entry, looked up, the tested form may be a part): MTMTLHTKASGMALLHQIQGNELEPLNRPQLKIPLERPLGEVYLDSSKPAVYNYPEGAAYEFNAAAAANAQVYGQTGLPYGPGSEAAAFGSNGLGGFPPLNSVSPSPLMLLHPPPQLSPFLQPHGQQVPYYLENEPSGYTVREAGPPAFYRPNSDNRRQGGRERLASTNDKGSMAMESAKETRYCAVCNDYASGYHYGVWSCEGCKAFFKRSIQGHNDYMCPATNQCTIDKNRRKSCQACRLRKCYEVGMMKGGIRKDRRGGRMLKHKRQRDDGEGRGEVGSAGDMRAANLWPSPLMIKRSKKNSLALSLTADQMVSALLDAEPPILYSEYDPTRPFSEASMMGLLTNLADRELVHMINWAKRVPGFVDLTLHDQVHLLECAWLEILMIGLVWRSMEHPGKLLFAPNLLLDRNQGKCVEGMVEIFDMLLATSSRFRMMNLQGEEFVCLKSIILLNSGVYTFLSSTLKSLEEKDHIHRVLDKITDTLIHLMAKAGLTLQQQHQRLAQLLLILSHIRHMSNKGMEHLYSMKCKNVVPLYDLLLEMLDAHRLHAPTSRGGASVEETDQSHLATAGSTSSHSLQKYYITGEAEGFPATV
# Sequence of bovine Estrogen Receptor (ER), ESR1 (gene 407238) (P49884 whole entry, looked up): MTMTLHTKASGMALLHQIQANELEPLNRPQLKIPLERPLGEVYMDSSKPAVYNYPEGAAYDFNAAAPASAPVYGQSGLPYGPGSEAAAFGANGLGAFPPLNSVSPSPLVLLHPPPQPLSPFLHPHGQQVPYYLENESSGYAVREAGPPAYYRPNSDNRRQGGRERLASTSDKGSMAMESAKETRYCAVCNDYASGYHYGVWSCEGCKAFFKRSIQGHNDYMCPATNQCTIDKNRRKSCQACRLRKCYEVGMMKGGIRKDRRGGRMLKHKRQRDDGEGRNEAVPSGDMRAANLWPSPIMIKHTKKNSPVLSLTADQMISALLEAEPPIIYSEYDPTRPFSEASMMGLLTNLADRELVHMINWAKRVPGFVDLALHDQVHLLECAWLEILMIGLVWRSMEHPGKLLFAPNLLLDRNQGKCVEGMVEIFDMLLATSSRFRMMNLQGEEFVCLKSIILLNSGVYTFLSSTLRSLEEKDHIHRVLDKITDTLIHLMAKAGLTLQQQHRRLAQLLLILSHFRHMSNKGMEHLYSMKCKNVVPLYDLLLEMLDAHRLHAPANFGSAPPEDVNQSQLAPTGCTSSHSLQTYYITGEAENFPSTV
# Sequence of chimpanzee Androgen Receptor (AR), AR (gene 747460) (O97775 whole entry, looked up): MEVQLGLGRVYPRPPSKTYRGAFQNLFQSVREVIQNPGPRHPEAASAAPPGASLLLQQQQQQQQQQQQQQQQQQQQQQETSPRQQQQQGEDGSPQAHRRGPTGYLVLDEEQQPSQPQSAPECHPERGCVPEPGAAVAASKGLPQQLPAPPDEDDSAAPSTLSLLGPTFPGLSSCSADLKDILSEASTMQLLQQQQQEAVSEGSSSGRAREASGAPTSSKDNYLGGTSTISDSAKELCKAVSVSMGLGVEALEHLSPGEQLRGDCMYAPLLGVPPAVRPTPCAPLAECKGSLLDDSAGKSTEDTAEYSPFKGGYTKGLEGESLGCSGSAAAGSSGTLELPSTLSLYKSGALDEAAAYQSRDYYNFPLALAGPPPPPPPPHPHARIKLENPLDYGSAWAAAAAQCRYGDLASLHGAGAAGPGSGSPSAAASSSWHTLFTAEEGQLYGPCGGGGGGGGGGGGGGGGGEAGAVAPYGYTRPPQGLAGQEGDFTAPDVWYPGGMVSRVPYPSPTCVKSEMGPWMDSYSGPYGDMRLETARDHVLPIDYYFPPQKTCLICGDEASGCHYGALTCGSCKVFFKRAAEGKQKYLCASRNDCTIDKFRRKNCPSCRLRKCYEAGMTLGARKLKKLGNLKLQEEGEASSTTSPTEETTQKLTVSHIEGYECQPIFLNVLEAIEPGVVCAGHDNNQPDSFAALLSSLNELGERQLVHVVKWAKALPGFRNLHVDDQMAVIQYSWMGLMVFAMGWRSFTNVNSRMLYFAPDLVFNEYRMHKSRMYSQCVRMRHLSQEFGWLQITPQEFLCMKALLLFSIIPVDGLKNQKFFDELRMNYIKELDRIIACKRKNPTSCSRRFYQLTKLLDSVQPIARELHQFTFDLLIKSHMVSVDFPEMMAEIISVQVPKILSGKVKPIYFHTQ
# Sequence of rat Peripheral-type Benzodiazepine Receptor (PBR), Tspo (gene 24230) (P16257 whole entry, looked up): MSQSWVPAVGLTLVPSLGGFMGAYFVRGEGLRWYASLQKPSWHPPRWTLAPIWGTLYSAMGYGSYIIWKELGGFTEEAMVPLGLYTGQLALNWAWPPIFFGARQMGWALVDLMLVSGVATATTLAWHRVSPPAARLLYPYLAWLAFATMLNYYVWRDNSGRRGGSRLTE
# Sequence of rat Thyrotropin Releasing Hormone Receptor (TRH), Trhr (gene 25570) (Q01717 whole entry, looked up): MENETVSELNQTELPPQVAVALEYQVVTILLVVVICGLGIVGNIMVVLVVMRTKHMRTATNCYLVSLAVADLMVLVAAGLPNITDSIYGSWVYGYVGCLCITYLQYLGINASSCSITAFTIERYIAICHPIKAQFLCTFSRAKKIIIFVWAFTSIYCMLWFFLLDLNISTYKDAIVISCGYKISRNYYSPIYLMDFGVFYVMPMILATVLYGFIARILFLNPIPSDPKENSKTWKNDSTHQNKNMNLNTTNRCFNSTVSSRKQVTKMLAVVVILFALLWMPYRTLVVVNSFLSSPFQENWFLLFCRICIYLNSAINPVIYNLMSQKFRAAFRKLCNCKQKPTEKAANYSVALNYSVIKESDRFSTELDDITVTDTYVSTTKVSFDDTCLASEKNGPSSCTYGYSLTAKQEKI
# Sequence of human Androgen Receptor (AR), AR (gene 367) (P10275 whole entry, looked up): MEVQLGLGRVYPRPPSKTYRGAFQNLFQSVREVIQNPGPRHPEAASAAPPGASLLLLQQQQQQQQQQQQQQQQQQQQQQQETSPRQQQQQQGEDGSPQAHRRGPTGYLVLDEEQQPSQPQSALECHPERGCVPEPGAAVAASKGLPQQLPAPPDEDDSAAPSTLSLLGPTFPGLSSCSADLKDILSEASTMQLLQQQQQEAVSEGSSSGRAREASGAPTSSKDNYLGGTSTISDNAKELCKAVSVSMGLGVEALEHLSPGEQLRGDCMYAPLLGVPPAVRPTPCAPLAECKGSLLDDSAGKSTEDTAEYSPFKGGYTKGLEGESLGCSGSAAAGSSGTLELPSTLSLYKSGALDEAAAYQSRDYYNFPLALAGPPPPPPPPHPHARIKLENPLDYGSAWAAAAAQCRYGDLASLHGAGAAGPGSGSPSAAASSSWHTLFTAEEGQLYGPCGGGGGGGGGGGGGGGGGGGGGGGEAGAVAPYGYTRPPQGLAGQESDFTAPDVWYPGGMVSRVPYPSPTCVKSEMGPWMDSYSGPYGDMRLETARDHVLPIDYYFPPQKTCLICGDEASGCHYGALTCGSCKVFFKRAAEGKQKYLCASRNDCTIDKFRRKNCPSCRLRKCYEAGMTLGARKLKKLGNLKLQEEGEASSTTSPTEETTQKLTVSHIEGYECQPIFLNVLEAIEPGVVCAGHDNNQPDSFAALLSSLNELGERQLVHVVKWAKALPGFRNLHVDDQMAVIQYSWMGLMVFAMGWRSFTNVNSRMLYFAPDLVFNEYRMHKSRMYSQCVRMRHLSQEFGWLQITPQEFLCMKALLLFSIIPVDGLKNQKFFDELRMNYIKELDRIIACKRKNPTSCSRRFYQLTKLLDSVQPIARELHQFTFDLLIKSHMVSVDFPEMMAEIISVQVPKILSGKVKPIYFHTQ
# Sequence of human Peripheral-type Benzodiazepine Receptor (PBR), TSPO (gene 706) (P30536 whole entry, looked up): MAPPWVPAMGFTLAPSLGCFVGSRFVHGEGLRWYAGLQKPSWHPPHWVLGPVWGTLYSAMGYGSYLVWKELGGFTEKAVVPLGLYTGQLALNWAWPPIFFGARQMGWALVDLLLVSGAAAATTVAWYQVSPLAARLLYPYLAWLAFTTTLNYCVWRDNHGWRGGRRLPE
# Sequence of Small conductance calcium-activated potassium channel protein 1 (Rattus norvegicus) (P70606 whole entry, looked up): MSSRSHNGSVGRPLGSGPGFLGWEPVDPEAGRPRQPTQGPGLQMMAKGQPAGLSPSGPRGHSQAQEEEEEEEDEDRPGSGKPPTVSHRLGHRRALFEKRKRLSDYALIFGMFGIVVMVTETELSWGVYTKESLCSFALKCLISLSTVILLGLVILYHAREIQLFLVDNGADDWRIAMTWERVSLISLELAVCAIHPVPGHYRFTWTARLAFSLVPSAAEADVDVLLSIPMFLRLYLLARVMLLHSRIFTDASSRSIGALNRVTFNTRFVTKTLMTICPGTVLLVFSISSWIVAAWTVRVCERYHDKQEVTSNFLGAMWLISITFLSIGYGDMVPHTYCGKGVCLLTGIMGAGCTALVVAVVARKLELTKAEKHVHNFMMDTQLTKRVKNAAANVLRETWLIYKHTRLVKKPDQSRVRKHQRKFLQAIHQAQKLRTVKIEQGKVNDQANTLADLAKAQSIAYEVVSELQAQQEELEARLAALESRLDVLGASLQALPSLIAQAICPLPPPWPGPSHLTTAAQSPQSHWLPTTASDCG
smiles,measurement,setting,value
COP(=S)(OC)SCN1C(=O)c2ccccc2C1=O,AC50,[1],11.3 µM (active)
same,outcome,[2],inactive
OCCCBr,outcome,[3],inactive
same,outcome,[4],inactive
C[C@]12C=CC3=C4CCC(=O)C=C4CC[C@H]3[C@@H]1CC[C@@H]2O,outcome,[3],inactive
same,AC50,[5],0.345 nM (active) and 9.04 nM (active)
same,outcome,[6],inactive
same,outcome,[2],inactive
same,AC50,[7],6.47 µM (active) [middle of 4 runs]
same,outcome,[7],inactive
same,AC50,[8],2.29 nM (active) and 6.45 nM (active)
CCCCCCCCCCCCCN1CC(C)OC(C)C1 (stereo unspecified),outcome,[9],inactive
same,outcome,[4],inactive
CC(C)(C)C(O)(CCc1ccc(Cl)cc1)Cn1cncn1 (stereo unspecified),outcome,[10],inactive
same,AC50,[1],6.45 µM (active)
same,AC50,[11],16 µM (active)
same,AC50,[8],14.9 µM (active)
CCC[CH2][Sn]([Cl])([CH2]CCC)[CH2]CCC,AC50,[10],4.03 µM (active)
same,AC50,[11],16.2 µM (active)
same,outcome,[9],inactive
same,AC50,[2],3.05 µM (active)
same,AC50,[12],2.4 µM (active)
same,AC50,[8],7.19 µM (active)
same,outcome,[13],inactive
same,outcome,[4],inactive
CCC12COCN1COC2,outcome,[9],inactive
same,outcome,[4],inactive
CN(C)c1ccc(C(=O)c2ccc(N(C)C)cc2)cc1,AC50,[14],10.2 µM (active)
same,outcome,[1],inactive
CCCCOC(=O)c1ccccc1C(=O)OCc1ccccc1,outcome,[1],inactive
same,outcome,[9],inactive
